According to PubChem BioAssay (NCI):
This is part of a sample that, as a whole, favours compounds with a hit. Of some 83,000 tested, about 20% had one in any assay.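 The test compound was applied at a single concentration to cells in 96-well plates for 48 hours, and percent growth was recorded.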 Unmarked numbers belong to inactive results. Calls of active or inactive are those of the source. Rule for the calls: active = growth percent below 10; inactive = the rest.

Columns and labels:
Assay in all cases: NCI-60 one-dose screen, 48 h (100 = growth as untreated, 0 = no growth, -100 = all killed)
Conditions in all cases: 10 µM
K-562 leukemia = system: K-562 leukemia
MALME-3M melanoma = system: MALME-3M melanoma
MDA-MB-231 breast = system: MDA-MB-231 breast
RXF 393 renal = system: RXF 393 renal
SF-268 CNS = system: SF-268 CNS
SF-295 CNS = system: SF-295 CNS
SF-539 CNS = system: SF-539 CNS
UACC-257 melanoma = system: UACC-257 melanoma
M14 melanoma = system: M14 melanoma
HCT-15 colon = system: HCT-15 colon
HT29 colon = system: HT29 colon
SNB-75 CNS = system: SNB-75 CNS
SNB-19 CNS = system: SNB-19 CNS
U251 CNS = system: U251 CNS
PC-3 prostate = system: PC-3 prostate
SK-MEL-5 melanoma = system: SK-MEL-5 melanoma
UACC-62 melanoma = system: UACC-62 melanoma
LOX IMVI melanoma = system: LOX IMVI melanoma
SK-MEL-28 melanoma = system: SK-MEL-28 melanoma
SK-MEL-2 melanoma = system: SK-MEL-2 melanoma

Compound	growth (K-562 leukemia)	growth (MALME-3M melanoma)	growth (MDA-MB-231 breast)	growth (RXF 393 renal)	growth (SF-268 CNS)	growth (SF-295 CNS)	growth (SF-539 CNS)	growth (UACC-257 melanoma)	growth (M14 melanoma)	growth (HCT-15 colon)	growth (HT29 colon)	growth (SNB-75 CNS)	growth (SNB-19 CNS)	growth (U251 CNS)	growth (PC-3 prostate)	growth (SK-MEL-5 melanoma)	growth (UACC-62 melanoma)	growth (LOX IMVI melanoma)	growth (SK-MEL-28 melanoma)	growth (SK-MEL-2 melanoma)
CS(=O)(=O)Nc1cccc(-c2cc(-c3ccccc3Cl)c(C#N)c(N)n2)c1	14.1%	24.8%	49.1%	6.08% (active)	49.2%	7.3% (active)	-14.4% (active)	74.3%	23.4%	30.1%	15.6%	-26.4% (active)	49%	24.7%	22.3%	30.9%	42.8%	43.7%	69.1%	38.5%
COC(=O)C(C(C[N+](=O)[O-])c1ccccc1)=P(c1ccccc1)(c1ccccc1)c1ccccc1 (stereo not given)	53.4%	96%	108%	85.9%	96.1%	91.6%	99.2%	91.5%	76.3%	88.9%	67.7%	85.3%	98.4%	88.3%	85.4%	98.5%	90%	58.1%	109%	89.4%
COc1cc(NC(=O)CCSc2nc3ccc(Cl)cc3c(=O)n2Cc2ccccc2)cc(OC)c1OC	67.1%	84.3%	51.2%	57.2%	95.1%	66.2%	26.8%	61%	75.2%	72.5%	76.2%	36.6%	92.1%	70.2%	43.4%	74.8%	53.4%	91.1%	70.7%	73.7%
COc1ccc(-c2nc(-c3nc4cc(Cl)c(Cl)cc4[nH]3)c3ccccn23)cc1	59.8%	18%	-18.3% (active)	-39.4% (active)	21%	13.9%	8.32% (active)	63.6%	70.1%	76.7%	51.4%	-29.1% (active)	50.5%	22.6%	57%	48.3%	88.9%	43.6%	62.2%	58.1%
C=C1c2c(C)nn(-c3ccc(OC)cc3)c2N(C)C23C[C@@H]1C1(C)c4c(C)nn(-c5ccc(OC)cc5)c4N(C)C(C)(C[C@H]12)C3 (stereo not given in full)	15.5%	53.9%	39.7%	67.9%	36.8%	101%	62.5%	26.8%	40%	26.3%	19.4%	59.6%	46.8%	32.1%	-4.74% (active)	16.1%	26.9%	18.4%	56.8%	37.2%
CCOCC(=O)C(C#N)c1ccc(Cl)c(Cl)c1 (stereo not given)	94.6%	106%	105%	94.8%	106%	89.3%	94.8%	92%	113%	89.9%	104%	78.2%	107%	94.7%	87%	96%	95.4%	100%	100%	115%
N#Cc1cccc(OCc2nc(N)nc(N)c2-c2ccc(Cl)c(Cl)c2)c1	14.6%	33.6%	51.4%	43.7%	28.4%	-7% (active)	22.6%	11.1%	23.2%	17.7%	9.63% (active)	51.7%	47.1%	22%	27.5%	22.4%	22.7%	15.5%	53.4%	42.8%
CSc1nc(=O)n(Cc2ccc(F)cc2)c(=O)n1Cc1ccc(C)cc1	91.1%	97.6%	103%	113%	96.6%	79.8%	108%	106%	99.7%	102%	101%	74.9%	100%	94.7%	88.5%	107%	93.5%	90.9%	108%	108%
COc1cc(Cl)cc(-c2nn(-c3cccc(NC(=O)Nc4ccc(Cl)c(C(F)(F)F)c4)c3)cc2-c2ccncc2)c1	8.93% (active)	-19.8% (active)	-30.8% (active)	-29.9% (active)	22.9%	-7.48% (active)	-1.17% (active)	-25.9% (active)	3.99% (active)	7.28% (active)	5.57% (active)	14.5%	28.1%	-48.3% (active)	-13% (active)	-71.2% (active)	6.62% (active)	4.81% (active)	23.6%	-34% (active)
CC1(C)Cc2c(sc3ncn4nc(-c5ccc(O)cc5)nc4c23)CO1	76.8%	68.2%	70.5%	66.3%	64.1%	76.2%	75.1%	89.7%	86.6%	75.1%	111%	35.5%	79.9%	60.6%	44.4%	56.7%	82.5%	75%	73.5%	84.7%
CCN1CCN(c2nc3ccccc3c3c(=O)c4ccccc4sc23)CC1	12.8%	52.5%	-2.38% (active)	29.8%	45.6%	24.6%	48%	73.9%	-18.5% (active)	31.8%	9.96% (active)	44.5%	67.2%	27.9%	43.7%	7.43% (active)	7.97% (active)	23.5%	31.1%	98.5%
O=C(O)CC(Cl)C(Cl)CC(=O)O (stereo not given)	103%	90.7%	117%	127%	105%	92.7%	99.3%	92.2%	102%	99.2%	101%	103%	103%	98.6%	98.1%	108%	100%	94%	107%	107%
COc1ccccc1CNCCCN1C(=O)c2ccc3c4c(ccc(c24)C1=O)C(=O)N(CCCN)C3=O	-22.7% (active)	-94.1% (active)	3.16% (active)	-56% (active)	-22.1% (active)	-2.42% (active)	-87.3% (active)	-91.9% (active)	-62% (active)	-30.8% (active)	-51.1% (active)	39.3%	-5.76% (active)	-46.6% (active)	-8.32% (active)	-97.5% (active)	-90.2% (active)	-61% (active)	5.1% (active)	-57.3% (active)
Fc1ccc2nc(-c3nc(-c4ccccc4)n4ccccc34)[nH]c2c1	8.58% (active)	-57.7% (active)	-3.47% (active)	-25.7% (active)	-38.6% (active)	-28% (active)	27.3%	-17.4% (active)	27.7%	20.4%	-52.6% (active)	-44.1% (active)	-36.5% (active)	-67% (active)	-71% (active)	4% (active)	3.95% (active)	15.2%	-9.19% (active)	-30.3% (active)
